# Reference: the supplement of paper PMC4466140
# B1: unnamed (peptide)
# chain: PAPPPPPRASRPTPN
# Biological target: AgAbp1
# Test: SPOT peptide array binding signal intensity (averaged, normalized) (arbitrary units (background-subtracted, floor 0; scale differs between SH3 domains)); higher = stronger binding of the SH3 domain to the peptide
# Summary of the method: (§1)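 GST-SH3 fusions from four yeast species, purified on glutathione Sepharose, were incubated at 10 μg/ml overnight at 4°C on membranes of synthetic 15-mer peptides in which cysteines were replaced with serines. Binding signal is the normalized, background-subtracted spot intensity averaged over replicates, in domain-specific arbitrary units.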
row,Binder,SPOT peptide array binding signal intensity
1,B1,7.5

# Biological target: AgBbc1
# Test: as above
# Summary of the method: as §1
row,Binder,SPOT peptide array binding signal intensity
1,B1,438

# Biological target: AgBem1-D1
# Test: as above
# Summary of the method: as §1
row,Binder,SPOT peptide array binding signal intensity
1,B1,19.5

# Biological target: AgBzz1-D1
# Test: as above
# Summary of the method: as §1
row,Binder,SPOT peptide array binding signal intensity
1,B1,57

# Biological target: AgBzz1-D2
# Test: as above
# Summary of the method: as §1
row,Binder,SPOT peptide array binding signal intensity
1,B1,8

# Biological target: AgCyk3
# Test: as above
# Summary of the method: as §1
row,Binder,SPOT peptide array binding signal intensity
1,B1,1

# Biological target: AgFus1
# Test: as above
# Summary of the method: as §1
row,Binder,SPOT peptide array binding signal intensity
1,B1,≤ 0

# Biological target: AgHof1
# Test: as above
# Summary of the method: as §1
row,Binder,SPOT peptide array binding signal intensity
1,B1,0.5

# Biological target: AgHse1
# Test: as above
# Summary of the method: as §1
row,Binder,SPOT peptide array binding signal intensity
1,B1,1.5

# Biological target: AgLsb1
# Test: as above
# Summary of the method: as §1
row,Binder,SPOT peptide array binding signal intensity
1,B1,6.5

# Biological target: AgLsb4
# Test: as above
# Summary of the method: as §1
row,Binder,SPOT peptide array binding signal intensity
1,B1,185

# Biological target: AgMyo5
# Test: as above
# Summary of the method: as §1
row,Binder,SPOT peptide array binding signal intensity
1,B1,≤ 0

# Biological target: AgNbp2
# Test: as above
# Summary of the method: as §1
row,Binder,SPOT peptide array binding signal intensity
1,B1,111

# Biological target: AgRvs167
# Test: as above
# Summary of the method: as §1
row,Binder,SPOT peptide array binding signal intensity
1,B1,34.2

# Biological target: AgSho1
# Test: as above
# Summary of the method: as §1
row,Binder,SPOT peptide array binding signal intensity
1,B1,≤ 0

# Biological target: AgSla1-D1-D2
# Test: as above
# Summary of the method: as §1
row,Binder,SPOT peptide array binding signal intensity
1,B1,3.5

# Biological target: AgSla1-D3
# Test: as above
# Summary of the method: as §1
row,Binder,SPOT peptide array binding signal intensity
1,B1,2

# Biological target: CaAbp1-D1
# Test: as above
# Summary of the method: as §1
row,Binder,SPOT peptide array binding signal intensity
1,B1,24.5

# Biological target: CaAbp1-D2
# Test: as above
# Summary of the method: as §1
row,Binder,SPOT peptide array binding signal intensity
1,B1,3

# Biological target: CaBbc1
# Test: as above
# Summary of the method: as §1
row,Binder,SPOT peptide array binding signal intensity
1,B1,657

# Biological target: CaBem1-D1
# Test: as above
# Summary of the method: as §1
row,Binder,SPOT peptide array binding signal intensity
1,B1,21

# Biological target: CaBzz1-D1
# Test: as above
# Summary of the method: as §1
row,Binder,SPOT peptide array binding signal intensity
1,B1,934

# Biological target: CaBzz1-D2
# Test: as above
# Summary of the method: as §1
row,Binder,SPOT peptide array binding signal intensity
1,B1,162

# Biological target: CaCyk3
# Test: as above
# Summary of the method: as §1
row,Binder,SPOT peptide array binding signal intensity
1,B1,21

# Biological target: CaFus1
# Test: as above
# Summary of the method: as §1
row,Binder,SPOT peptide array binding signal intensity
1,B1,45.5

# Biological target: CaHof1
# Test: as above
# Summary of the method: as §1
row,Binder,SPOT peptide array binding signal intensity
1,B1,17.5

# Biological target: CaHse1
# Test: as above
# Summary of the method: as §1
row,Binder,SPOT peptide array binding signal intensity
1,B1,3.5

# Biological target: CaLsb1
# Test: as above
# Summary of the method: as §1
row,Binder,SPOT peptide array binding signal intensity
1,B1,0.5

# Biological target: CaLsb4
# Test: as above
# Summary of the method: as §1
row,Binder,SPOT peptide array binding signal intensity
1,B1,939

# Biological target: CaMyo5
# Test: as above
# Summary of the method: as §1
row,Binder,SPOT peptide array binding signal intensity
1,B1,1.5

# Biological target: CaNbp2
# Test: as above
# Summary of the method: as §1
row,Binder,SPOT peptide array binding signal intensity
1,B1,39.5

# Biological target: CaRvs167
# Test: as above
# Summary of the method: as §1
row,Binder,SPOT peptide array binding signal intensity
1,B1,223

# Biological target: CaRvs167-3
# Test: as above
# Summary of the method: as §1
row,Binder,SPOT peptide array binding signal intensity
1,B1,6.25

# Biological target: CaSho1
# Test: as above
# Summary of the method: as §1
row,Binder,SPOT peptide array binding signal intensity
1,B1,3.5

# Biological target: CaSla1-D1-D2
# Test: as above
# Summary of the method: as §1
row,Binder,SPOT peptide array binding signal intensity
1,B1,242

# Biological target: CaSla1-D3
# Test: as above
# Summary of the method: as §1
row,Binder,SPOT peptide array binding signal intensity
1,B1,3.75

# Biological target: ScAbp1
# Test: as above
# Summary of the method: as §1
row,Binder,SPOT peptide array binding signal intensity
1,B1,3

# Biological target: ScBbc1
# Test: as above
# Summary of the method: as §1
row,Binder,SPOT peptide array binding signal intensity
1,B1,72.5

# Biological target: ScBem1-D1
# Test: as above
# Summary of the method: as §1
row,Binder,SPOT peptide array binding signal intensity
1,B1,2

# Biological target: ScBzz1-D1
# Test: as above
# Summary of the method: as §1
row,Binder,SPOT peptide array binding signal intensity
1,B1,36

# Biological target: ScBzz1-D2
# Test: as above
# Summary of the method: as §1
row,Binder,SPOT peptide array binding signal intensity
1,B1,24

# Biological target: ScCyk3
# Test: as above
# Summary of the method: as §1
row,Binder,SPOT peptide array binding signal intensity
1,B1,2

# Biological target: ScFus1
# Test: as above
# Summary of the method: as §1
row,Binder,SPOT peptide array binding signal intensity
1,B1,10

# Biological target: ScHof1
# Test: as above
# Summary of the method: as §1
row,Binder,SPOT peptide array binding signal intensity
1,B1,56.2

# Biological target: ScHse1
# Test: as above
# Summary of the method: as §1
row,Binder,SPOT peptide array binding signal intensity
1,B1,6

# Biological target: ScLsb1
# Test: as above
# Summary of the method: as §1
row,Binder,SPOT peptide array binding signal intensity
1,B1,49.2

# Biological target: ScLsb2
# Test: as above
# Summary of the method: as §1
row,Binder,SPOT peptide array binding signal intensity
1,B1,3.5

# Biological target: ScLsb3
# Test: as above
# Summary of the method: as §1
row,Binder,SPOT peptide array binding signal intensity
1,B1,1110

# Biological target: ScLsb4
# Test: as above
# Summary of the method: as §1
row,Binder,SPOT peptide array binding signal intensity
1,B1,394

# Biological target: ScMyo3
# Test: as above
# Summary of the method: as §1
row,Binder,SPOT peptide array binding signal intensity
1,B1,40.5

# Biological target: ScMyo5
# Test: as above
# Summary of the method: as §1
row,Binder,SPOT peptide array binding signal intensity
1,B1,22

# Biological target: ScNbp2
# Test: as above
# Summary of the method: as §1
row,Binder,SPOT peptide array binding signal intensity
1,B1,10.5

# Biological target: ScPex13
# Test: as above
# Summary of the method: as §1
row,Binder,SPOT peptide array binding signal intensity
1,B1,304

# Biological target: ScRvs167
# Test: as above
# Summary of the method: as §1
row,Binder,SPOT peptide array binding signal intensity
1,B1,966

# Biological target: ScSho1
# Test: as above
# Summary of the method: as §1
row,Binder,SPOT peptide array binding signal intensity
1,B1,45

# Biological target: ScSla1-D1-D2
# Test: as above
# Summary of the method: as §1
row,Binder,SPOT peptide array binding signal intensity
1,B1,565

# Biological target: ScSla1-D3
# Test: as above
# Summary of the method: as §1
row,Binder,SPOT peptide array binding signal intensity
1,B1,1.5

# Biological target: SpAbp1-D1
# Test: as above
# Summary of the method: as §1
row,Binder,SPOT peptide array binding signal intensity
1,B1,14.5

# Biological target: SpBbc1
# Test: as above
# Summary of the method: as §1
row,Binder,SPOT peptide array binding signal intensity
1,B1,1

# Biological target: SpBzz1-D1
# Test: as above
# Summary of the method: as §1
row,Binder,SPOT peptide array binding signal intensity
1,B1,208

# Biological target: SpBzz1-D2
# Test: as above
# Summary of the method: as §1
row,Binder,SPOT peptide array binding signal intensity
1,B1,6.5

# Biological target: SpCyk3
# Test: as above
# Summary of the method: as §1
row,Binder,SPOT peptide array binding signal intensity
1,B1,3

# Biological target: SpHof1
# Test: as above
# Summary of the method: as §1
row,Binder,SPOT peptide array binding signal intensity
1,B1,5.5

# Biological target: SpHof1-2
# Test: as above
# Summary of the method: as §1
row,Binder,SPOT peptide array binding signal intensity
1,B1,5.5

# Biological target: SpHof1-3
# Test: as above
# Summary of the method: as §1
row,Binder,SPOT peptide array binding signal intensity
1,B1,57.5

# Biological target: SpHse1
# Test: as above
# Summary of the method: as §1
row,Binder,SPOT peptide array binding signal intensity
1,B1,7.5

# Biological target: SpLsb1
# Test: as above
# Summary of the method: as §1
row,Binder,SPOT peptide array binding signal intensity
1,B1,69.5

# Biological target: SpLsb4
# Test: as above
# Summary of the method: as §1
row,Binder,SPOT peptide array binding signal intensity
1,B1,1170

# Biological target: SpMyo1
# Test: as above
# Summary of the method: as §1
row,Binder,SPOT peptide array binding signal intensity
1,B1,99.5

# Biological target: SpNbp2
# Test: as above
# Summary of the method: as §1
row,Binder,SPOT peptide array binding signal intensity
1,B1,29.5

# Biological target: SpPex13
# Test: as above
# Summary of the method: as §1
row,Binder,SPOT peptide array binding signal intensity
1,B1,2.5

# Biological target: SpRvs167
# Test: as above
# Summary of the method: as §1
row,Binder,SPOT peptide array binding signal intensity
1,B1,915

# Biological target: SpSla1-D1-D2
# Test: as above
# Summary of the method: as §1
row,Binder,SPOT peptide array binding signal intensity
1,B1,13

# Biological target: SpSla1-D3
# Test: as above
# Summary of the method: as §1
row,Binder,SPOT peptide array binding signal intensity
1,B1,≤ 0
